# Measurements as given in PubChem BioAssay (EPA / NIEHS).
# Active and inactive are the calls of the source. How the source made its calls: active means hit-call score of the fitted dose curve at least 0.9, where 1 is the maximum; inactive means score below 0.9.
# Biological target: Nuclear respiratory factor 1 (Homo sapiens) (UniProt Q16656)
# Test: ATG_NRF1_CIS: Attagene CIS-FACTORIAL HepG2 Assay for human Nuclear Respiratory Factor 1 (NRF1) Orphan Gene (AID 2282987)
# Conditions: HepG2 NRF1 cis-element reporter, Attagene multiplex; actives raise or lower the signal
# Summary of the method: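 Reporter mRNA induction or loss in HepG2 cells after 24 h dosing; cis-regulated reporter constructs report endogenous transcription-factor activity. Quantified by RT-PCR/capillary electrophoresis fluorescence, DMSO-referenced.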
# Nuclear respiratory factor 1 (Homo sapiens), sequence (Q16656 whole entry, looked up): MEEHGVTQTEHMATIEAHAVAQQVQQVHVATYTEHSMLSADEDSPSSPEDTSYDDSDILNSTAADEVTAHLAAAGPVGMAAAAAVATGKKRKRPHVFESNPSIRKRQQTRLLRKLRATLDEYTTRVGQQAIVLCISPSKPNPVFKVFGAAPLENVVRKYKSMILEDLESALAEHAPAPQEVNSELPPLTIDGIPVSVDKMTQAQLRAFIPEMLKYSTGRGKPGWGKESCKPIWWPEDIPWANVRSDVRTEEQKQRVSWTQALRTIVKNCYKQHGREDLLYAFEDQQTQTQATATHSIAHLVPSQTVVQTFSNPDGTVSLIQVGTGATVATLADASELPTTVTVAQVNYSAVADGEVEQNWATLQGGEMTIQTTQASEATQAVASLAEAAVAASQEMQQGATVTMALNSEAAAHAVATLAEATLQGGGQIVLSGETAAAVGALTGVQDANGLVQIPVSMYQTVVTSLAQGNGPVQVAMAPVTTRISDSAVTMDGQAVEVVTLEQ
SMILES,outcome,AC50
Brc1ccccn1,inactive,–
O=C1OC(=O)c2ccc3c4c(ccc1c24)C(=O)OC3=O,inactive,–
NCC(F)(F)C(F)(F)C(F)(F)C(F)(F)C(F)(F)C(F)(F)F,inactive,–
CC(C)(C)C(=O)C1C(=O)c2ccccc2C1=O,inactive,–
O=C1c2c(O)ccc(Nc3ccc(CCO)cc3)c2C(=O)c2c([N+](=O)[O-])ccc(O)c21,inactive,–
CC(C)OC=O,inactive,–
O=S(=O)(Cl)C(F)(F)C(F)(F)C(F)(F)C(F)(F)C(F)(F)C(F)(F)C(F)(F)C(F)(F)F,inactive,–
CC1=CCC(=O)O1,inactive,–
CC(O)C#CC(C)O (stereo not drawn),–,143 µM (active)
NC(=O)C(F)(F)C(F)(F)C(F)(F)C(F)(F)C(N)=O,inactive,–
CC(C)OC(=O)COc1ccc(Cl)cc1Cl,inactive,–
CCn1c2ccccc2c2ccccc21,inactive,–
OCC(F)(F)C(F)(F)C(F)(F)CO,inactive,–
CCN(CCO)S(=O)(=O)C(F)(F)C(F)(F)C(F)(F)C(F)(F)C(F)(F)C(F)(F)C(F)(F)C(F)(F)F,inactive,–
NC(=O)C(F)(F)C(F)(F)C(F)(F)C(F)F,inactive,–
O=C=Nc1cccc2c(N=C=O)cccc12,inactive,–
CC1=CC2C3C=CC(C3)C2C1C (stereo not drawn),inactive,–
O=C1C=CC(=O)N1c1ccccc1,inactive,–
O=C=NCc1cccc(CN=C=O)c1,inactive,–

SMILES,outcome,AC50
O=C(O)C(F)(F)OC(F)(F)C(F)(F)OC(F)(F)C(F)(F)OC(F)(F)F,inactive,–
NC(O)(C(F)(F)F)C(F)(F)F,inactive,–
O=C(Cl)C(F)(F)C(F)(F)C(F)(F)C(F)(F)C(F)(F)C(F)(F)C(F)(F)F,inactive,–
O=C(F)C1(F)C(F)(F)C(F)(F)C(F)(F)C(F)(F)C1(F)F,inactive,–
CCN(CC)c1ccc(C=O)cc1,inactive,–
CCCCOC(=O)[C@H](C)O,inactive,–
COCCC(=O)OC,inactive,–
Cc1ccc(S(=O)(=O)C(I)I)cc1,–,7.84 µM (active)
C#CC(O)CCC (stereo not drawn),inactive,–
O=C(O)C(F)(F)C(F)(F)C(F)(F)C(=O)O,inactive,–
CC(C)(C)c1cc(CCC(=O)OCC(COC(=O)CCc2cc(C(C)(C)C)c(O)c(C(C)(C)C)c2)(COC(=O)CCc2cc(C(C)(C)C)c(O)c(C(C)(C)C)c2)COC(=O)CCc2cc(C(C)(C)C)c(O)c(C(C)(C)C)c2)cc(C(C)(C)C)c1O,inactive,–
CC(C)Nc1ccc(NC(C)C)c2c1C(=O)c1ccccc1C2=O,inactive,–
CN(N=O)C(=O)N[C@@H]1[C@@H](O)[C@H](O)[C@@H](CO)O[C@@H]1O,inactive,–
OCCCCC(F)(F)C(F)(F)C(F)(F)C(F)(F)F,inactive,–
COC(F)(C(F)F)C(F)(F)F (stereo not drawn),inactive,–
N#CCCOCCC#N,inactive,–
O=C(c1ccccc1)c1ccc(Cl)cc1,inactive,–
Nc1cccnc1N,inactive,–
N#Cc1ccccc1O,inactive,–
